Experimental data: ChEMBL document CHEMBL2218924, “A broad activity screen in support of a chemogenomic map for kinase signalling research and drug discovery” (Biochem J, 2013)

Biological target: Glycogen synthase kinase-3 alpha (Homo sapiens) (UniProt P49840)
Details: at 1 µM

Sequence of Glycogen synthase kinase-3 alpha (Homo sapiens) (P49840 2-483 limits assumed): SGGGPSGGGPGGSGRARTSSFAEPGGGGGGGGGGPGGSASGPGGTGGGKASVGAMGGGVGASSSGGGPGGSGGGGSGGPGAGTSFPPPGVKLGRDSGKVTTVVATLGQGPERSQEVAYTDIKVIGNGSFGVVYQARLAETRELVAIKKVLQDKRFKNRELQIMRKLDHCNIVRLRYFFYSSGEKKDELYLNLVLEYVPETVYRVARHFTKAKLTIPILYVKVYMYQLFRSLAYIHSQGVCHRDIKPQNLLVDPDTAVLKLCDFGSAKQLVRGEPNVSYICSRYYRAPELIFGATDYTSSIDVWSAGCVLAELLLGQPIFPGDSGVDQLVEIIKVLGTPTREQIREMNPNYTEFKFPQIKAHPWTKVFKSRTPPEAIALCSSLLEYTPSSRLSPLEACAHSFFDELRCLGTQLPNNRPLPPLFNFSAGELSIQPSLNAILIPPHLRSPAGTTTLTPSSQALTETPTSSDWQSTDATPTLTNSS

Compound	residual activity
Cn1c2ccccc2c2c3c(c4c5ccccc5n(CCC#N)c4c21)CNC3=O	20%
CCCCc1c(-c2ccc(OC)cc2)[nH]c2nccnc12	46%
Nc1nc(Nc2ccc(S(N)(=O)=O)cc2)nn1C(=O)c1c(F)cccc1F	11%
O=C1NC(=O)C(c2c[nH]c3ccccc23)=C1c1c[nH]c2ccccc12	19%
COc1cc2c(cc1OC)-c1n[nH]c(Nc3cccc(F)c3)c1C2	115%
CC(C)(C)n1nc(Cc2cccc3ccccc23)c2c(N)ncnc21	116%
O=C(Nc1nc2ccccc2n1CCN1CCOCC1)c1cccc([N+](=O)[O-])c1	113%
CCCCc1c(-c2ccc(O)cc2)[nH]c2nccnc12	62%
CC(C)c1nn(-c2c(Cl)cccc2Cl)c2nc(Cc3ccc(OCCO)cc3)[nH]c(=O)c12	66%
O=C(c1ccccc1)c1ccc(N2CCOCC2)cc1O	91%
O=C(O)/C=C/c1cc(Br)c(Br)c(Br)c1Br	93%
O=C1NC(=O)c2c1c1c3ccccc3[nH]c1n1cncc21	7%
O=C1Nc2ccc(Cl)cc2/C1=C/c1cc(Cl)c(O)c(Cl)c1	75%
NC(=O)Nc1sc(-c2ccc(F)cc2)cc1C(N)=O	64%
COc1ccc2c(c1)c(C1=C(c3c[nH]c4ccccc34)C(=O)NC1=O)cn2CCCN(C)C	15%
Nc1ncnc2c1c(-c1ccc(Oc3ccccc3)cc1)cn2C1CCCC1	104%
O=C1NC(=O)C(c2cn(CCCn3ccnc3)c3ccccc23)=C1Nc1ccccc1	14%
CN(C)S(=O)(=O)c1ccc2c(c1)/C(=C/c1cc3c([nH]1)CCCC3)C(=O)N2	97%
CC(C)[C@H](CO)Nc1nc(Nc2cc(N)cc(Cl)c2)c2ncn(C(C)C)c2n1	80%
COc1cc2nccc(Oc3ccc(NC(=S)NC(=O)c4ccccc4C)cc3)c2cc1OC	120%
Cc1cc(C)c(/C=C2\C(=O)Nc3ccccc32)[nH]1	106%

Biological target: Glycogen synthase kinase-3 alpha (Homo sapiens) (UniProt P49840)
Details: at 10 µM

Compound	residual activity
Cn1c2ccccc2c2c3c(c4c5ccccc5n(CCC#N)c4c21)CNC3=O	19%
CCCCc1c(-c2ccc(OC)cc2)[nH]c2nccnc12	41%
Nc1nc(Nc2ccc(S(N)(=O)=O)cc2)nn1C(=O)c1c(F)cccc1F	4%
O=C1NC(=O)C(c2c[nH]c3ccccc23)=C1c1c[nH]c2ccccc12	4%
COc1cc2c(cc1OC)-c1n[nH]c(Nc3cccc(F)c3)c1C2	108%
CC(C)(C)n1nc(Cc2cccc3ccccc23)c2c(N)ncnc21	130%
Nc1ncnc2c1cnn2-c1ccccc1	140%
O=C(Nc1nc2ccccc2n1CCN1CCOCC1)c1cccc([N+](=O)[O-])c1	116%
CCCCc1c(-c2ccc(O)cc2)[nH]c2nccnc12	20%
Oc1cccc(-c2nc(N3CCOCC3)c3oc4ncccc4c3n2)c1	127%
CC(C)c1nn(-c2c(Cl)cccc2Cl)c2nc(Cc3ccc(OCCO)cc3)[nH]c(=O)c12	13%
O=C(c1ccccc1)c1ccc(N2CCOCC2)cc1O	121%
O=C(c1cc2cc(O)ccc2[nH]1)c1cc2cc(O)ccc2[nH]1	26%
O=c1cc(N2CCOCC2)oc2c1ccc1ccccc12	80%
O=C(O)/C=C/c1cc(Br)c(Br)c(Br)c1Br	51%
O=C1NC(=O)c2c1c1c3ccccc3[nH]c1n1cncc21	4%
O=C1Nc2ccc(Cl)cc2/C1=C/c1cc(Cl)c(O)c(Cl)c1	30%
NC(=O)Nc1sc(-c2ccc(F)cc2)cc1C(N)=O	29%
COc1ccc2c(c1)c(C1=C(c3c[nH]c4ccccc34)C(=O)NC1=O)cn2CCCN(C)C	-1%
Nc1ncnc2c1c(-c1ccc(Oc3ccccc3)cc1)cn2C1CCCC1	112%
O=C1NC(=O)C(c2cn(CCCn3ccnc3)c3ccccc23)=C1Nc1ccccc1	1%
CN(C)S(=O)(=O)c1ccc2c(c1)/C(=C/c1cc3c([nH]1)CCCC3)C(=O)N2	94%
CC(C)[C@H](CO)Nc1nc(Nc2cc(N)cc(Cl)c2)c2ncn(C(C)C)c2n1	28%
O=C(NC(NC(=S)Nc1ccc(F)c([N+](=O)[O-])c1)C(Cl)(Cl)Cl)C(c1ccccc1)c1ccccc1 (centres undefined)	89%
COc1cc2nccc(Oc3ccc(NC(=S)NC(=O)c4ccccc4C)cc3)c2cc1OC	147%
CCCC(=O)Oc1ccc2[nH]c(C(=O)c3cc4ccccc4[nH]3)cc2c1	125%
Cc1cc(C)c(/C=C2\C(=O)Nc3ccccc32)[nH]1	124%
O=C(CCCc1ccc(-c2ccccc2F)cc1)Nc1ccc(O)cc1	84%
